Rows were chosen to be rich in hits. Some 1.2% of all compounds tested hit in one or more screens of this group.
NS1 inh: blocks influenza NS1 protein function | Potency, µM (series often up to 46.1 µM) | actives 0.4% (n = 270,000); calls by dose curve; further: actives are rising curves; nearly all actives have a fitted effect of over 50% in size
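In this qHTS, NS1 from influenza A is expressed in budding yeast, where it slows growth. Cells are switched from glucose to 2% galactose medium (pH 6.0, -URA), treated with compound, and growth recovery is read at OD600.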
AMA1 RON2 block: disrupts binding of P. falciparum AMA1 to RON2. AID 720542. actives 0.2% (n = 360,000). AlphaScreen AMA1-biotinylated RON2 peptide binding. Potency, µM (doses to about 58.2 µM), most hits filed as inhibitors; further: nearly all actives have a fitted effect of over 45% in size
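AMA1 (3D7) with his tag at 25 nM final met compounds first, then biotinylated RON2 peptide at 25 nM; detection used donor plus acceptor beads, 10 µg/mL apiece, read by AlphaScreen after 30 min at room temperature.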
Tb PYK inh: T. brucei pyruvate kinase inhibition. Q57TT1. TbPYK enzyme, Kinase-Glo Plus ATP luminescence, 45 min. Potency, µM (highest dose often 76.8 µM), actives largely listed as inhibitors. actives 0.12% (n = 410,000); further: nearly all actives have a fitted effect of over 50% in size
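ADP (130 uM final) triggers the TbPYK reaction after compound addition; incubation is 45 min at room temperature. Kinase-Glo Plus is then added and luminescence imaged. Normalized data are fitted to concentration-effect curves.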
Giardia FBPA inh: blocks Giardia fructose-bisphosphate aldolase activity. A8B2U2. purified Giardia FBPA. Potency, µM (highest dose often 59.6 µM), actives largely listed as inhibitors. actives 0.71% (n = 290,000). AID 2451; further: nearly all actives have a fitted effect of over 55% in size
Target sequence (A8B2U2 whole entry, looked up): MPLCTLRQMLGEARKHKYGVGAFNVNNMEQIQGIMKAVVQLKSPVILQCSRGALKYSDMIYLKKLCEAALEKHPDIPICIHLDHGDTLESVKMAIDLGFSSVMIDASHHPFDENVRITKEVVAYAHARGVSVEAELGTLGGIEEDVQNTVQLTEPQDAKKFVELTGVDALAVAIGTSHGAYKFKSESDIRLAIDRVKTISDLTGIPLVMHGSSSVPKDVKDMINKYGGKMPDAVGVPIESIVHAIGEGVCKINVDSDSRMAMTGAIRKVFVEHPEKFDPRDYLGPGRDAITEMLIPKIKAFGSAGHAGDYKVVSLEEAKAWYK
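Giardia FBPA (40 nM reagent) was preincubated 10 min at RT with compound (up to 57.5 uM final), then substrate plus GAPDH/TPI/NAD/arsenate coupling system with diaphorase/resazurin was added; resorufin fluorescence (525/598 nm) was read after 20 min.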
LmPK inh: LmPK (Leishmania mexicana) enzyme inhibition; Q27686; purified LmPK, Kinase-Glo ATP luminescence, 1 h; Potency, µM (titrated, usually from 57.5 µM), most hits filed as inhibitors; actives 0.37% (n = 290,000)
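ATP generated from ADP (0.1 mM) and PEP (0.5 mM) by 0.1 nM LmPK over 1 h at room temperature (pH 7.2 imidazole buffer) was detected by coupled luciferase luminescence. Values were normalized to uninhibited and no-enzyme wells.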
Hits are given with their value; n = inactive; u = inconclusive; x = no result shown; ! = not confirmed by another sample; [ ] = remark or other dose. Unless noted, the call rests on the fitted dose curve; in most records, active means well fitted curve in the direction sought with a large enough effect; inconclusive means small, poorly fitted or top-dose-only effect, or another doubt; inactive means no such curve, though single readings can be large; an effect the other way counts as inactive or inconclusive.

SMILES	NS1 inh	AMA1 RON2 block	Tb PYK inh	Giardia FBPA inh	LmPK inh
CN(C)c1ccc(N=Nc2ccc(C(=O)O)cc2)cc1	n	n	n	u	n
CN(C)c1ccc(C(=S)N2CCN(c3ccc([N+](=O)[O-])cc3)CC2)cc1	n	n	u	7.9µM	n
O=C1C=CC(=O)N1c1cccc(-c2ccccc2)c1	n	n	5µM	n	u
CC#CCOC(=O)c1c(C)nc2sc3c(c2c1N)CC[C@@H](O)C3	x	x	x	n	x
COc1ccc(-c2ccc(C(=O)NCc3ccc(N4CCN(C)CC4)cc3)c3occc23)c(C)c1	x	16µM	n	x	x
CCOc1ccccc1N1CCN(C2=C(NS(=O)(=O)c3cccs3)C(=O)c3ccccc3C2=O)CC1	u	10µM	n	u	n
Cc1oc(-c2ccc3c(c2)OCCO3)cc1C(=O)O	n	n	u	n	14µM
CC(/C=N\N1CCN(Cc2ccc(C)cc2)CC1)=C\c1ccccc1	n	u	n	n	n
Cc1csc(N=Nc2ccc(N(C)C)cc2)[n+]1[O-]	x	14µM	u	x	x
Cc1occc1C(=O)N/N=C/c1ccc(-c2ccccc2)cc1	n	n	u	n	n
Cc1noc(C)c1-c1ccc2ncnc(N3CCN(C)CC3)c2c1	x	x	x	n	x
CCN(CC)S(=O)(=O)c1cccc(C(=O)N/N=C/c2ccc(O)c(O)c2O)c1	n	n[11.6 µM]	u	4.5µM	n
COc1ccc(NC(=O)c2cc([N+](=O)[O-])ccc2O)cc1	n	n	u	n	13µM
Cc1cc(=O)[nH]c(S/C=C/c2ccccc2)n1	n	n	n	n	13µM
C[C@]12CC[C@@H]3c4ccc(OC(=O)N(CCCl)CCCl)cc4CC[C@H]3[C@@H]1CC[C@@H]2OP(=O)(O)O	x	x	n	x	x
CCN(CCO)c1ccc(NC(=S)Nc2cccc(S(=O)(=O)N(C)C)c2)cc1	x	n	n	7.9µM	n
O=C(Nc1cccc(Br)c1)c1cc(S(=O)(=O)N2CCCCC2)c[nH]1	x	x	n	x	x
Cn1nccc1C(=O)Nc1ccc2c(c1)OCCO2	n	n	n	n	16µM
Cc1cccc(-c2[nH]c(C(C)(C)C)nc2-c2ccc3nccnc3c2)n1	x	x	n	x	x
CCc1[nH]c(=S)c(C#N)c2c1CCCC2	n	n[2.32 µM]	15.8µM	n	n
COc1ccc(C(=O)c2no[n+]([O-])c2C(=O)c2ccc(OC)cc2)cc1	n	n	n	u	n
CCCCc1oc2ccc(NS(C)(=O)=O)cc2c1C(=O)c1ccc(OCCCN(CCCC)CCCC)cc1	x	x	n	x	x
CSc1ccc2c(c1)N(CCCN(C)C)c1ccccc1S2	n	x	x	x	x
COc1ccc2nc(NC(=O)c3cc(C)oc3C)sc2c1	n	n	n	n	25µM
O=[N+]([O-])c1cc(C(F)(F)F)ccc1NC1CCN(Cc2ccccc2)C1 (stereo unspecified)	n	n	n	x	n
SMILES	NS1 inh	AMA1 RON2 block	Tb PYK inh	Giardia FBPA inh	LmPK inh
CCC(=O)N1CCN(c2ccc(NC(=O)c3cc4ccccc4o3)cc2Cl)CC1	n	n	n	u	n
Cc1occc1C(=O)N/N=C/c1cccs1	n	n	n	x	14µM
Cc1cc(-c2n[nH]c(=S)n2/N=C/c2c[nH]c3ccccc23)n[nH]1	n	n	2.8µM	n	u
Cc1ccc(S(=O)(=O)/N=C2\C=C(Nc3cccc(C(=O)O)c3)C(=O)c3ccccc32)c(C)c1	n	u	n	u	n
N/C(=N\OC(=O)c1ccc(Cl)cc1Cl)c1ccccn1	n	n	n	n	7.1µM
O=[N+]([O-])c1ccc(C(=S)N2CCN(c3ccc(F)cc3)CC2)cc1	n	u	n	n	n
Cc1cc(NCc2ccccn2)nc2ccccc12	n	n	n	n	n
O=C(Nc1ccc2c(c1)OCCO2)c1ccco1	n[9.22 µM]	n	n	n	25µM
CCc1ccc(S(=O)(=O)/N=C2\C=C(Nc3ccc(C(=O)O)cc3)C(=O)c3ccccc32)cc1	n	u	n	0.45µM	n
CCCCCC1=C2CNC(Cc3ccccc3)(C(=O)OC)C=C2C(C)C1=O (stereo unspecified)	x	x	x	n	x
O=C(Nc1ccc(N2CCCCC2)cc1)c1ccccn1	x	n	u	n	7.94µM
CS(=O)(=O)c1ncc(Cl)c(C(=O)N2CCN(c3cccc(Cl)c3)CC2)n1	x	x	n	x	x
O=C(O)c1c(Cl)c(Cl)c(Cl)c(Cl)c1-c1c2cc(I)c(=O)c(I)c-2oc2c(I)c(O)c(I)cc12	x	x	u	n	x
O=C1C(NS(=O)(=O)c2cccs2)=C(N2CCN(Cc3ccccc3)CC2)C(=O)c2ccccc21	n	28µM	n	u	n
CCCCCCCCSC1=CC(=O)C(OC)=C(OC)C1=O	x	7.9µM	14µM	x	x
CN(/N=C/c1ccc([N+](=O)[O-])o1)c1ccccc1	x	13µM	n	n	n
CC(=O)N1c2ccccc2[C@@H](C)[C@@H]1C	x	n	n	x	x
CN=c1sc(C(=O)Nc2cccc(Cl)c2)cc(=O)n1C	n	n	20µM	n	n
Clc1cccc(CSc2nncn3c2cc2sccc23)c1	x	x	n	x	x
Cc1ccc(NC(=O)CC(C)S(=O)(=O)c2ccc3c(c2)NC(=O)CO3)c(C)c1 (stereo unspecified)	x	x	n	x	x
COc1ccc(NC(=O)Cc2csc(NC(=O)Nc3ccccc3OC)n2)cc1	x	n	n	x	x
COC(=O)c1c(-c2ccc(OC)cc2)sc2ccc(N3CCOCC3)cc12	x	n	n	x	x
COc1ccc(/C=C2\SC(c3ccc(C)cc3)=NC2=O)cc1OC	n	n	8.91µM	u	u
O=C(O)C1(C(=O)O)CCC1.[NH2-].[NH2-].[Pt+2]	x	x	x	14µM	x
CCN(CC)C(=O)c1ccc2c(c1)C1C=CCC1C(C(=O)O)N2 (stereo unspecified)	n	13µM	u	u	n
SMILES	NS1 inh	AMA1 RON2 block	Tb PYK inh	Giardia FBPA inh	LmPK inh
O=[N+]([O-])c1ccc(N=Nc2c(Cl)cc(O)cc2Cl)cc1	n	u	n	n	22µM
CN(C)S(=O)(=O)c1cccc(NC(=S)N/N=C/c2ccc(O)c(O)c2O)c1	n	n	10µM	16µM	n
CC(N)C(=O)c1ccccc1 (stereo unspecified)	x	x	n	x	x
COc1ccc(C2CC(c3ccccc3)Oc3cc4c(cc32)OCO4)cc1 (stereo unspecified)	x	x	x	16µM!	x
COc1ccc(CNC(=O)c2ccc3c(c2)N(C)C(=O)C2CCCCN32)cc1OC (stereo unspecified)	x	x	n	x	x
Cc1nc(-c2coc3cc(OCC(=O)O)ccc3c2=O)cs1	n	n	n	n	u
O=C(O)c1ccc(-c2c[nH]c3ccc(-c4ccccc4)cc23)cc1C1CCCC1	x	x	n	x	x
c1ccc(CNc2ccc3ccccc3n2)nc1	n	n	n	n	18µM
Clc1cccc(Cl)c1OCCCCN1CCCCC1	n	u	n	u	n
COC(=O)c1ccccc1NC1=C/C(=N\S(=O)(=O)c2ccc(C(=O)O)cc2)c2ccccc2C1=O	n	u	n	1µM	n
Cc1ccc(-n2c(-c3ccccc3)n[nH]c2=S)cc1	n	n	u	n	u
CC(C)(C)c1ccc(-c2n[nH]c(=S)n2C2CCCC2)cc1	n	n	u	n	10µM
O=[N+]([O-])C(Br)(CO)CO	x	x	10µM	x	x
Nc1ccn([C@H]2O[C@H](CO)[C@@H]3[O][Sn]([c]4ccccc4)([c]4ccccc4)[O][C@H]32)c(=O)n1	n	x	x	x	x
